GDH-TPI counter-1 – counter-screen for M. tuberculosis FBA inhibitors: GDH-TPI coupled enzymes. GDH-TPI coupled enzyme counterscreen, NADH absorbance. inhibition, % at 4.8 µM. 360,000 tested, 1.2% active; in the data active = inhibition above about 30%
Mtb betalactam – beta-lactam sensitization of Mtb H37Rv | M. tuberculosis H37Rv growth with meropenem, percent inhibition | inhibition, % at 25 µM | 330,000 tested, 0.27% active; call rule not given here;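 note: growth measured after seven days incubation then overnight dye step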
Rv3671c protease – inhibits the M. tuberculosis serine protease Rv3671c | inhibition, % at 5.96 µM | 320,000 tested, 0.048% active | AID 2606; in the data active = inhibition above about 38%;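 note: extracellular domain of Rv3671c used as enzyme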
RecA intein inh – Mtb RecA intein splicing inhibition. cell-free RecA intein splicing, fluorescence. inhibition, % (no concentration beside the values). 290,000 tested, 0.75% active. AID 2221; in the data active = inhibition above about 30%
Mtb UGM inh – blocks M. tuberculosis UGM enzyme | purified UGM, fluorescence polarization probe displacement | 320,000 tested, 0.06% active | P9WIQ1 | inhibition, % at 10 µM | AID 504406; in the data active = inhibition above about 10%, passing the limit was not always enough
Target sequence (P9WIQ1 whole entry, looked up): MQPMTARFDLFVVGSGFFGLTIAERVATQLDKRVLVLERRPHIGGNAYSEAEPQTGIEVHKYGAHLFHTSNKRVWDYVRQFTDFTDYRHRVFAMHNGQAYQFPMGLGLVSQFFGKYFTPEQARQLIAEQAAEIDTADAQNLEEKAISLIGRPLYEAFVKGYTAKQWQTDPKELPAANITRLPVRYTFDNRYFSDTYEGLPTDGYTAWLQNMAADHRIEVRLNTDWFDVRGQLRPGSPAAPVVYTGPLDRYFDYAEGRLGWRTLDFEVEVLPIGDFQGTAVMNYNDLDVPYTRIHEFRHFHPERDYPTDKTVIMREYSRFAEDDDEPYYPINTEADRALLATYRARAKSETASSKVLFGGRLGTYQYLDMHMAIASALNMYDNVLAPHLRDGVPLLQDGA
Mtb FBA inh – inhibits M. tuberculosis FBA enzyme | P9WQA3 | AID 588726 | purified M. tuberculosis FBA, fluorescence read-out | 360,000 tested, 2.3% active | inhibition, % at 1 µM
Mtb FBA inh conf – confirmation of M. tuberculosis fructose-bisphosphate aldolase inhibitors | 5,600 tested, 78% active | purified M. tuberculosis FBA, fluorescence read-out | inhibition, % at 1 µM | shares compounds with Mtb FBA inh
GDH-TPI counter-2 – counter-screen for M. tuberculosis FBA inhibitors: GDH-TPI coupled enzyme inhibition; shares compounds with Mtb FBA inh; GDH-TPI coupled enzyme counterscreen, fluorescence; inhibition, % at 1 µM; 5,600 tested, 81% active; AID 652141; in the data active = inhibition above about 10%
GDH-TPI dose – inhibits GDH-TPI coupling enzymes in dose response; shares compounds with Mtb FBA inh; GDH-TPI coupled enzyme assay, fluorescence, artifact counterscreen; IC50, µM; 170 tested, 79% active; AID 652145; call rule not given here
Numbers stand for hits; . = inactive; / = no result shown; + = active, no number. An excerpt weighted towards active compounds, which were near 4% of everything screened. Cut-off read from the data, not from the text of the source, unless noted: active = inhibition above about 27%; inactive = the rest.

SMILES | GDH-TPI counter-1 | Mtb betalactam | Rv3671c protease | RecA intein inh | Mtb UGM inh | Mtb FBA inh | Mtb FBA inh conf | GDH-TPI counter-2 | others
O=C(COc1ccccc1F)N1N=C(c2cccs2)CC1c1ccco1 (configuration not stated) | . | / | / | / | / | . | / | /
c1ccc2oc(-c3ccc4nc[nH]c4c3)nc2c1 | . | . | . | . | . | 60.0 | + | 169.3
CC(=O)NCC1COc2ccccc2O1 (configuration not stated) | . | . | . | . | . | . | / | /
Cc1cc(C(=O)COC(=O)c2ccccc2NCCO)c(C)n1CC1CCCO1 (configuration not stated) | . | . | . | . | . | 29 | + | +
Cc1nc(-c2ccccc2)sc1-c1ccn[nH]1 | . | . | . | . | . | 110 | 33 | 24
Cc1ccc(OCCNC(=O)c2ccccc2N)cc1 | . | . | . | . | . | 49 | + | 191
CCCCc1cc(=O)oc2cc(OCC(=O)N3CCC(C(=O)O)(c4ccccc4)CC3)ccc12 | . | . | . | . | . | . | / | /
Cc1ccc(NC(=O)COC(=O)CCC2CCCC2)c(Br)c1 | . | . | . | / | . | . | / | /
CC(=O)Nc1ccc(NC(=O)[C@@H](NC(=O)N2C[C@H]3C[C@@H](C2)c2cccc(=O)n2C3)C(C)C)cc1 | . | . | . | / | . | . | / | /
OC(c1ccccc1)(c1nc(-c2cc3ccccc3o2)cs1)C(F)(F)F (configuration not stated) | . | / | / | / | / | . | / | /
CCOC(=O)C1=C(COC(=O)c2ncc(Cl)c(Cl)c2Cl)NC(=O)NC1C (configuration not stated) | . | . | . | . | . | . | / | /
O=C(COC(=O)c1ccccc1NCCO)NCC1CCCCC1 | . | . | . | / | . | 71 | 100 | 76
c1ccc(-c2nc3ccccn3c2-c2ccccc2)cc1 | . | . | . | . | . | 28.9 | . | .
Nc1ccccc1C(=O)NCc1ccccc1 | . | . | . | . | . | 44 | . | .
CCc1nc2ccc(C(=O)N3CCCCC3)cn2c1N(CCC(C)C)CCN(C)C | . | / | / | / | / | . | / | /
O=C(NCCCN1CCOCC1)c1cc2c(s1)CCCC2 | . | . | . | . | . | . | / | /
O=c1[nH]c(-c2ccc(O)cc2)nc2scc(-c3cccs3)c12 | . | . | . | . | . | 35 | / | +
CCc1cccc(NC(=O)Cn2cccc2)c1 | . | . | . | . | . | . | / | /
COc1ccc2c(c1OC)C(=O)N(c1ccccn1)C2 | . | . | . | . | . | 45 | 115 | 106
CC(C)N1CC=C2C(C#N)=C(N)C(C#N)(C#N)[C@H](c3ccoc3)[C@H]2C1 | / | . | . | . | . | / | / | /
CCOc1ccc(N2C(=O)C(Cl)=C(N3CCOCC3)C2=O)cc1 | . | . | . | / | . | . | / | /
Cc1n[nH]c(=O)n(N=Cc2c[nH]c3ccccc23)c1=O | . | / | / | / | / | . | / | /
CSc1ccccc1NC(=O)Nc1cccc(Cl)c1 | . | . | . | . | / | . | / | /
Cc1cccc2c1-c1sc(C(=O)Nc3cccnc3)cc1CO2 | . | . | . | . | . | 101 | . | .
O=C(COC(=O)c1ccccc1NCc1ccco1)Nc1ccc2c(c1)OCO2 | . | . | . | . | . | 45 | 64 | 50
SMILES | GDH-TPI counter-1 | Mtb betalactam | Rv3671c protease | RecA intein inh | Mtb UGM inh | Mtb FBA inh | Mtb FBA inh conf | GDH-TPI counter-2 | others
COc1ccc(NC(=O)CCc2nnc3ccc(NCc4ccco4)nn23)cc1OC | . | . | . | . | . | 89 | 142 | 118
Cc1cc(=O)oc2cc(OCC(=O)N3CCCC3)ccc12 | . | . | . | / | . | 41 | . | . | GDH-TPI dose=5.3
CC(C)C(NC(=O)c1ccccc1NC(=O)c1ccccc1)C(=O)NCCCn1ccnc1 (configuration not stated) | . | . | . | . | . | . | / | /
O=C(CC1C(=O)NCCN1Cc1cccc(C(F)(F)F)c1)NC1CCCCCC1 (configuration not stated) | . | . | . | . | . | . | / | /
Cc1ccc(OCC(=O)N/N=C2\CC(=O)CC(C)(C)C2)c(Br)c1 | . | . | / | . | . | . | / | /
N#CC(C(=O)CCN1C(=O)C2CC=CCC2C1=O)c1nc2ccccc2[nH]1 (configuration not stated) | . | . | . | / | . | 47 | . | 20
CC(C)c1ccc(NC(=O)Nc2nnc([C@@H]3C[C@H](O)[C@@H](CO)O3)s2)cc1 | . | / | / | / | / | . | / | /
CC(=O)c1ccc(S(=O)(=O)N(C)CCCC(=O)NCc2ccc3c(c2)OCO3)cc1 | . | / | / | / | / | 83.9 | 144.1 | 95.9
COc1ccc(/C=C(\C#N)C(=O)OCC(=O)Nc2ccc(-c3nc4ccc(C)cc4s3)cc2)cc1 | . | . | . | . | . | 31.4 | 118.9 | 89.7
Cn1c(N)c(C(=O)COC(=O)COc2ccc(Cl)cc2Cl)c(=O)n(C)c1=O | . | . | . | / | . | . | / | /
N#CC1=C(C2CC2)CC(c2ccccc2)C(C#N)=C1N (configuration not stated) | . | . | . | . | . | 33 | . | . | GDH-TPI dose=.
COc1cccc(/C=N/NC(=O)N/N=C/c2cccc(OC)c2O)c1O | . | . | . | / | . | . | / | /
CCOC(=O)c1oc2nc3c(cc2c1N)CCCC3 | . | . | . | . | . | . | / | /
Cc1cc2nc(-c3ccc(SCc4ccccn4)nc3)[nH]c2cc1C | 38 | . | . | . | . | 41 | 54 | 51
O=C(Nc1cccnc1N1CCOCC1)c1cc2ccccc2oc1=O | . | . | . | . | . | . | / | /
C[C@@H]1CCCCO[C@H](CN(C)C(=O)Nc2ccc(F)cc2)[C@@H](C)CN([C@H](C)CO)C(=O)c2cc(N(C)C)ccc2O1 | . | / | / | / | / | . | / | /
CC(c1cccs1)N(Cc1ccco1)C(=S)Nc1ccc(F)c(Cl)c1 (configuration not stated) | . | . | . | . | . | 38 | + | 144
COc1cc(Cl)cc(/C=N\NC(=O)c2ccc3c(c2)OCO3)c1O | . | / | / | / | / | 27.2 | 135.2 | 113.9
Cc1ccc(NC(=O)COc2ccccc2)c(NC(=O)c2ccco2)c1 | . | . | . | . | . | . | / | /
Nc1c(Cl)cc(Cl)cc1C(=O)OCC(=O)NC1CC1 | . | . | . | . | . | 84.2 | . | .

Screens from PubChem BioAssay.
